From PubChem BioAssay (NCI)
Compounds without any hit were thinned out: in the full panel of roughly 83,000, 20% have a hit.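 Results are percent growth after 48 hours of single-concentration exposure. 100 means growth as in untreated cells, lower positive values show inhibition; negative values down to -100 show cell death.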 Activity calls are given as the source filed them. How the source made its calls: active means growth percent below 10; inactive means the rest.

Columns and labels:
Test in all cases: NCI-60 one-dose screen, 48 h (100 = growth as untreated, 0 = no growth, -100 = all killed)
Conditions in all cases: 10 µM unless noted
[1] = tested on: SR leukemia
[2] = tested on: RPMI-8226 leukemia
[3] = tested on: OVCAR-8 ovarian
[4] = tested on: OVCAR-5 ovarian
[5] = tested on: OVCAR-4 ovarian
[6] = tested on: SK-OV-3 ovarian
[7] = tested on: IGROV1 ovarian
[8] = tested on: OVCAR-3 ovarian
[9] = tested on: HS 578T breast
[10] = tested on: NCI/ADR-RES ovarian
[11] = tested on: T-47D breast
[12] = tested on: BT-549 breast
[13] = tested on: MDA-MB-435 melanoma
[14] = tested on: SW-620 colon
[15] = tested on: MCF7 breast
[16] = tested on: HCT-116 colon
[17] = tested on: HCC-2998 colon
[18] = tested on: KM12 colon

Measured: growth

Cc1nn(-c2ccc(F)cc2)c2ncnc(Nc3ccc(NC(=O)Nc4ccc(Cl)c(C(F)(F)F)c4)cc3)c12
active: [8] -4.21% | [11] 2.53%
inactive: [1] 46.1% | [2] 19.3% | [3] 35.4% | [4] 70.8% | [5] 23.8% | [6] 65.7% | [7] 31% | [9] 31.3% | [10] 38.2% | [12] 57.9% | [13] 40.1% | [14] 19.9% | [15] 12.8% | [16] 32.1% | [17] 22.2% | [18] 14.7%

CCCCN1CCCn2c1nc1c2c(=O)n(CCC)c(=O)n1CCC
inactive: [1] 67.1% | [2] 110% | [3] 102% | [4] 105% | [5] 101% | [6] 101% | [7] 110% | [8] 94.8% | [9] 96.4% | [10] 99.8% | [11] 101% | [12] 98.1% | [13] 102% | [14] 96% | [15] 100% | [16] 98.3% | [17] 104% | [18] 100%

COc1ccc(-n2nc(C)c3c(Nc4ccc(NC(=O)Nc5cc(C(F)(F)F)ccc5F)cc4)ncnc32)cc1
inactive: [1] 28.4% | [3] 26.4% | [4] 25.1% | [5] 57.8% | [6] 29.5% | [7] 39.2% | [8] 25.2% | [9] 28.4% | [10] 24.1% | [11] 11.8% | [12] 65.4% | [13] 53% | [14] 46% | [15] 34.2% | [16] 22% | [17] 21.2% | [18] 16.5%
active: [2] 4.77%

CCc1c(Nc2ccccc2C)nc(N)[nH]c1=O
inactive: [1] 85.9% | [2] 104% | [3] 119% | [4] 92.3% | [5] 107% | [6] 109% | [7] 93.4% | [8] 110% | [9] 115% | [10] 109% | [11] 114% | [12] 102% | [13] 106% | [14] 106% | [15] 97% | [16] 98.4% | [17] 101% | [18] 104%

O=C(/C=C/c1cc(CN2CCOCC2)c(O)c2ncccc12)c1cc(CN2CCOCC2)c(O)c2ncccc12
inactive: [3] 15.2% | [4] 28.3% | [5] 30.3% | [7] 15.4% | [8] 23.6% | [9] 27.1% | [10] 21.4% | [12] 12.8% | [13] 21% | [14] 18.7% | [15] 10% | [16] 21.7% | [17] 37.2% | [18] 21.7%
active: [1] 8.01% | [2] 6.02% | [6] -21.8% | [11] 7.07%

C=C1c2nc3ccccc3n2C=C(c2ccc(Cl)cc2)N1Cc1ccc(OC)cc1
inactive: [2] 30.9% | [3] 91.1% | [4] 72.1% | [5] 71.6% | [6] 85.8% | [7] 55.2% | [8] 85.4% | [9] 104% | [10] 62.7% | [11] 48% | [12] 97.8% | [13] 97.9% | [14] 92.7% | [15] 54% | [16] 63.5% | [17] 80.4% | [18] 95.4%
active: [1] -2.2%

CC(=O)c1cc2c(N)c(C(=O)Nc3cccc4ccccc34)sc2nc1C
active: [8] -5.38% | [13] -34%
inactive: [1] 12.7% | [2] 10.2% | [3] 21.5% | [4] 64% | [5] 59.6% | [6] 26.8% | [7] 34.7% | [9] 38.2% | [10] 16.3% | [11] 42.7% | [12] 46.5% | [14] 17.8% | [15] 22.1% | [16] 29.3% | [17] 37.1% | [18] 22%

COC[C@H](C)n1c(C2CCOCC2)nc2cnc3cc(-c4c(C)noc4C)c(OC)cc3c21
inactive: [1] 33.5% | [2] 24% | [3] 49.6% | [4] 79.9% | [5] 54.7% | [7] 66.5% | [8] 49.8% | [9] 12.6% | [10] 54.2% | [11] 37.9% | [12] 69.2% | [13] 44.5% | [14] 64.3% | [15] 22.5% | [16] 46.8% | [17] 56.6% | [18] 54%
active: [6] 7.03%

Nc1ccc(S(=O)(=O)O)c2ccc(N=Nc3ccc(N=Nc4ccc(S(=O)(=O)O)cc4)c4ccccc34)c(O)c12
inactive: [1] 99.8% | [2] 104% | [3] 103% | [4] 108% | [5] 115% | [6] 96% | [7] 86.5% | [8] 108% | [9] 100% | [10] 112% | [11] 124% | [12] 107% | [13] 122% | [14] 93.5% | [15] 101% | [16] 99.4% | [17] 105% | [18] 99%

Cn1cc(-c2nonc2-c2c[nH]c3ccc(F)cc23)c2cccnc21
inactive: [1] 58.7% | [2] 69.2% | [3] 89.1% | [4] 90.9% | [5] 71.3% | [6] 87.1% | [7] 61.7% | [8] 82% | [9] 72.9% | [10] 73.1% | [11] 16.2% | [12] 93.1% | [13] 62.3% | [14] 97.3% | [15] 23.5% | [16] 90.9% | [17] 91.8% | [18] 67.4%

O=C1c2ccccc2C(=O)c2c(N=Nc3[nH]c(=S)[nH]c3O)cccc21
active: [2] -2.62% | [8] 1.75% | [9] 5.86% | [13] -67.7%
inactive: [1] 24.5% | [3] 30.3% | [4] 49.8% | [5] 58.9% | [6] 30.6% | [7] 27% | [10] 50% | [11] 21.8% | [12] 34.3% | [14] 18% | [15] 18.7% | [16] 20.1% | [17] 29.9% | [18] 17%

O=C(CN1CCCCC1)Nc1ccc2oc(=O)ccc2c1
inactive: [1] 84.4% | [2] 90.7% | [3] 97.8% | [4] 122% | [5] 120% | [6] 109% | [7] 102% | [8] 111% | [9] 97% | [10] 107% | [11] 103% | [12] 107% | [13] 113% | [14] 97.9% | [15] 96% | [16] 101% | [17] 110% | [18] 104%

O=C(CN1C(=O)/C(=C/c2ccc(Cl)cc2)SC1=S)NCCCN1CCOCC1
inactive: [1] 97.8% | [2] 96% | [3] 103% | [4] 103% | [5] 93.5% | [6] 97.8% | [7] 108% | [8] 101% | [9] 84.2% | [10] 99.9% | [11] 84.3% | [12] 102% | [13] 102% | [14] 102% | [15] 92.8% | [16] 102% | [17] 102% | [18] 104%

Cc1ccccc1COc1ccc(-c2ccnn2-c2ccc(Cl)cc2)cc1
active: [13] 0.81%
inactive: [1] 33.8% | [2] 77.6% | [3] 75.3% | [4] 91.7% | [5] 85.7% | [6] 63.7% | [7] 57.5% | [8] 26.6% | [9] 60.9% | [10] 38% | [11] 65.4% | [12] 75% | [14] 29.7% | [15] 31.9% | [16] 38.1% | [17] 89.1% | [18] 50.7%

Clc1ccc2nc3nc4ccc[nH]c4cc3c2c1
inactive: [1] 39.6% | [2] 65.5% | [3] 87.4% | [4] 127% | [5] 49.2% | [6] 98.1% | [7] 52.9% | [8] 83.1% | [9] 92.2% | [10] 88.3% | [11] 22% | [12] 97.7% | [13] 103% | [14] 102% | [16] 96.9% | [17] 70.6% | [18] 63%
active: [15] 6.54%

O=C(COc1cccc(/C=C2\CSc3ccccc3C2=O)c1)Nc1nccs1
active: [1] -47% | [2] -31.2% | [7] -52.2% | [9] -8.26% | [12] -92.9% | [14] -74.1% | [15] -0.12% | [16] -21% | [18] -39.7%
inactive: [3] 31% | [4] 83.8% | [5] 78.3% | [6] 116% | [8] 24.4% | [10] 54.8% | [11] 68.9% | [13] 20.8% | [17] 100%

C#CC(F)(F)[C@]1(O)CC[C@H]2[C@@H]3CCC4=CC(=O)CCC4=C3[C@@H](c3ccc(C(C)=O)cc3)C[C@@]21C
active: [1] 7.36% | [2] 2% | [7] -34.3% | [8] 9.4%
inactive: [3] 90% | [4] 84.4% | [5] 76.2% | [6] 52.8% | [9] 76.5% | [10] 82.7% | [11] 58.4% | [12] 106% | [13] 102% | [14] 81.1% | [15] 58% | [16] 94.9% | [17] 108% | [18] 29.8%

O=C1C=C(OCC=C(Cl)Cl)C(=O)c2ccccc21
inactive: [1] 51.6% | [2] 45.6% | [3] 71.5% | [4] 116% | [5] 15.9% | [6] 102% | [7] 75.6% | [8] 32.2% | [9] 55.5% | [10] 33.8% | [11] 38.9% | [12] 78.6% | [14] 78.3% | [15] 26.6% | [16] 21.8% | [17] 112% | [18] 91%
active: [13] -55.7%

COc1cccc(/C=C2\Oc3cc(OCCN4CCCC4)ccc3C2=O)c1
inactive: [1] 22.2% | [2] 91.7% | [3] 98.4% | [4] 100% | [5] 111% | [6] 108% | [7] 98.6% | [8] 97% | [9] 91.8% | [10] 93.8% | [11] 91.4% | [12] 80.4% | [13] 99.5% | [14] 86.9% | [15] 77.4% | [16] 78% | [17] 82.6% | [18] 97.8%

CSc1ccc(SC2c3ccc(C)cc3Oc3nc(N)c(C#N)c(N)c32)cc1 (stereo not drawn)
active: [1] -22.9% | [2] -38% | [3] -92% | [4] -80.8% | [5] -94.8% | [7] -86.2% | [8] -94.7% | [9] -8.07% | [10] -18.6% | [11] -45.1% | [12] -87.2% | [13] -86.7% | [14] -68.1% | [15] -52.2% | [16] -83.3% | [17] -88.2% | [18] -42.3%
inactive: [6] 15.1%

COc1ccc(S(=O)(=O)N2CCCCCC2)cc1NC(=O)c1[nH]c(C)c2c1CCCCC2=O
active: [11] 9.29%
inactive: [1] 35.6% | [2] 10.7% | [3] 28.5% | [4] 50.5% | [5] 37.3% | [6] 14.1% | [7] 24.2% | [8] 30.4% | [9] 17.5% | [10] 29.2% | [12] 42.2% | [13] 25.6% | [14] 60.8% | [15] 17.9% | [16] 23.8% | [17] 20.2% | [18] 32.8%
